The record followed here is the supplement of paper PMC4022240.

± gives the standard deviation.

Holding throughout (assay): peptide microarray binding signal (635 nm), min-max normalized on array (fraction of array maximum); higher = stronger binding
Experiment [1] has as its target T1, HaloTag-ATRX ADD domain (163-292).
T1 chain: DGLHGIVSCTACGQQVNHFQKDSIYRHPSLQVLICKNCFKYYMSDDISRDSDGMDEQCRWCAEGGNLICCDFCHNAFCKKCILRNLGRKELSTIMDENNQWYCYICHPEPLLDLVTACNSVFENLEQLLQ
Summed up: (§1)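 An Axon GenePix 4000B scanned the arrays at 635 nm for signal and at 532 nm to catch misprints. Those arrays held histone 13-mer peptide–cellulose conjugates printed in triplicate on nitrocellulose with a Cy3 tracer, blocked overnight at 4°C and probed for 1 h at 4°C with biotin-labelled HaloTag reader fusions (10 nM to 1 μM) plus streptavidin-Alexa Fluor 647 or with rabbit histone antibodies (1:10,000 to 1:2,000) plus anti-rabbit Alexa 647. Each binding signal is a triplicate-spot mean intensity, scaled min-max within its library.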

In experiment [2] the target is HaloTag-ING2 PHD (mouse Ing2 200-280). The essentials: as §1
In experiment [3] the target is anti-H3K4me3 antibody ab8580. Summed up:
as §1

Experiment [4] deals with anti-H3K9me3 antibody ab8898. Summed up:
as §1

Setting [5] is: peptide region: H3 11-23, peptide modifications: H3R17me2a H3K18me1, binder concentration: 1:2,000 dilution.
[6] abbreviates: peptide region: H3 11-23, peptide modifications: H3R17me2a H3K18me1, binder concentration: 1:10,000 dilution.
[7] abbreviates: peptide region: H3 11-23, peptide modifications: H3R17me2a H3K18me3, binder concentration: 1:2,000 dilution.
Setting [8] is: peptide region: H3 11-23, peptide modifications: H3R17me2a H3K18me3, binder concentration: 1:10,000 dilution.
Setting [9] is: peptide region: H3 11-23, peptide modifications: H3R17me2s H3K18me3, binder concentration: 1:2,000 dilution.
Setting [10] is: peptide region: H3 11-23, peptide modifications: H3R17me2s H3K18me3, binder concentration: 1:10,000 dilution.
Where [11] appears, read: peptide region: H3 20-32, binder concentration: 1:2,000 dilution.
Where [12] appears, read: peptide region: H3 20-32, binder concentration: 1:10,000 dilution.
The mark [13] stands for this setting: peptide region: H3 20-32, peptide modifications: H3K23ac H3K27me3, binder concentration: 1:2,000 dilution.
Setting [14] is: peptide region: H3 20-32, peptide modifications: H3K23ac H3K27me3, binder concentration: 1:10,000 dilution.

Consider TGGKAPRKQLATK [H3 11-23 T G G K A P Rme2a Kme Q L A T K], for which the “peptide microarray binding signal” value amounted to 0.0073 ± 0.00016 in experiment [1] (peptide region: H3 11-23, peptide modifications: H3R17me2a H3K18me1, binder concentration: 50 nM); 0.0126 ± 0.0004 in experiment [1] (peptide region: H3 11-23, peptide modifications: H3R17me2a H3K18me1, binder concentration: 500 nM); 0.00949 ± 0.00068 in experiment [2] (peptide region: H3 11-23, peptide modifications: H3R17me2a H3K18me1, binder concentration: 10 nM); 0.0322 ± 0.008 in experiment [2] (peptide region: H3 11-23, peptide modifications: H3R17me2a H3K18me1, binder concentration: 100 nM); 0.00823 ± 0.0013 in experiment [3] (setting [5]); 0.00496 ± 0.00085 in experiment [3] (setting [6]). Moreover, the results for the “peptide microarray binding signal” value in experiment [4] (setting [5]) and in experiment [4] (setting [6]) were 0.00281 ± 0.00028 and 0.00173 ± 1.7e-05, respectively.

Take TGGKAPRKQLATK [H3 11-23 T G G K A P Rme2a Kme3 Q L A T K]: the “peptide microarray binding signal” value amounted to 0.0133 ± 0.00073 in experiment [1] (peptide region: H3 11-23, peptide modifications: H3R17me2a H3K18me3, binder concentration: 50 nM); 0.0186 ± 0.0037 in experiment [1] (peptide region: H3 11-23, peptide modifications: H3R17me2a H3K18me3, binder concentration: 500 nM); 0.0148 ± 0.0037 in experiment [2] (peptide region: H3 11-23, peptide modifications: H3R17me2a H3K18me3, binder concentration: 10 nM); 0.0224 ± 0.0093 in experiment [2] (peptide region: H3 11-23, peptide modifications: H3R17me2a H3K18me3, binder concentration: 100 nM); 0.284 ± 0.098 in experiment [3] (setting [7]); 0.305 ± 0.1 in experiment [3] (setting [8]). In addition, the “peptide microarray binding signal” value was 0.0475 ± 0.015 in experiment [4] (setting [7]) and 0.0213 ± 0.0043 in experiment [4] (setting [8]).

As to TGGKAPRKQLATK [H3 11-23 T G G K A P Rme2s Kme3 Q L A T K], the “peptide microarray binding signal” value came out at 0.00476 ± 0.00011 in experiment [1] (peptide region: H3 11-23, peptide modifications: H3R17me2s H3K18me3, binder concentration: 50 nM); 0.00814 ± 0.00026 in experiment [1] (peptide region: H3 11-23, peptide modifications: H3R17me2s H3K18me3, binder concentration: 500 nM); 0.0107 ± 0.0017 in experiment [2] (peptide region: H3 11-23, peptide modifications: H3R17me2s H3K18me3, binder concentration: 10 nM); 0.0204 ± 0.0049 in experiment [2] (peptide region: H3 11-23, peptide modifications: H3R17me2s H3K18me3, binder concentration: 100 nM); 0.0681 ± 0.028 in experiment [3] (setting [9]); 0.0469 ± 0.0085 in experiment [3] (setting [10]). The “peptide microarray binding signal” value in experiment [4] (setting [9]) worked out at 0.0662 ± 0.01; in experiment [4] (setting [10]), 0.0267 ± 0.0059.

Take LATKAARKSAPAT [H3 20-32 L A T K A A R K S A P A T]: the “peptide microarray binding signal” value in experiment [1] (peptide region: H3 20-32, binder concentration: 50 nM) came to 0.00505 ± 0.00047; in experiment [1] (peptide region: H3 20-32, binder concentration: 500 nM), 0.00533 ± 9e-05; in experiment [2] (peptide region: H3 20-32, binder concentration: 10 nM), 0.00806 ± 9.3e-05; in experiment [2] (peptide region: H3 20-32, binder concentration: 100 nM), 0.0106 ± 0.00016; in experiment [3] (setting [11]) it was 0.00249 ± 7e-05; in experiment [3] (setting [12]), 0.00262 ± 4e-05. The “peptide microarray binding signal” value amounted to 0.000982 ± 2.1e-05 in experiment [4] (setting [11]) and 0.00167 in experiment [4] (setting [12]).

Consider LATKAARKSAPAT [H3 20-32 L A T Kac A A R Kme3 S A P A T], for which the “peptide microarray binding signal” value was determined as 0.006363 ± 3.7e-05 in experiment [1] (peptide region: H3 20-32, peptide modifications: H3K23ac H3K27me3, binder concentration: 50 nM); 0.00867 ± 0.00016 in experiment [1] (peptide region: H3 20-32, peptide modifications: H3K23ac H3K27me3, binder concentration: 500 nM); 0.0207 ± 0.00046 in experiment [2] (peptide region: H3 20-32, peptide modifications: H3K23ac H3K27me3, binder concentration: 10 nM); 0.0281 ± 0.00085 in experiment [2] (peptide region: H3 20-32, peptide modifications: H3K23ac H3K27me3, binder concentration: 100 nM); 0.0464 ± 0.0087 in experiment [3] (setting [13]); 0.044 ± 0.0054 in experiment [3] (setting [14]). In addition, the results for the “peptide microarray binding signal” value in experiment [4] (setting [13]) and in experiment [4] (setting [14]) were 0.253 ± 0.019 and 0.122 ± 0.0084, respectively.
